Screening data (PubChem)
ugtP null kill – growth inhibition of ugtP-null S. aureus, primary screen, RN4220 ugtP deletion, OD600; 16 h; growth inhibition, % (concentration not given with the values); 0.54% of 330,000 active; AID 1259309, 2017; in the data active means growth inhibition above about 68%;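 further: plate controls were untreated wells for no effect and antibiotic for full effect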
PfHsp40 yeast – rescue of yeast from PfHsp40 toxicity, primary screen, S. cerevisiae, ATP luminescence | S. cerevisiae expressing PfHsp40, growth rescue | AID 504582, 2011 | growth rescue, % at 12.5 µM | 0.68% of 340,000 active; in the data active means growth rescue above about 28%, passing the limit was not always enough;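 further: yeast W303a lacking pdr1 and pdr3 grown in galactose medium; growth measured after three days at 30 °C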
Sa RN4220 lethal – growth inhibition of S. aureus RN4220, primary screen, OD600; inhibition, % (test concentration not listed); 0.33% of 330,000 active; AID 1259311, 2017; 16 h; in the data active means inhibition above about 85%;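 further: plate controls were untreated cells for no effect and reference antibiotic for full effect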
CCHFV vOTU inh – CCHFV vOTU protease inhibitors, primary screen, biochemical, Pep-AMC substrate, fluorescence. inhibition, % at 11.5 µM. 0.55% of 370,000 active; in the data active means inhibition above about 30%; further: 0% = vehicle wells with enzyme and 100% = no enzyme wells
BJeLR lethal – MLPCN primary cell-based screen for lethality selective to Ras in HRASV12 cells; BJeLR (HRASV12) viability, CellTiter-Glo ATP luminescence, 48 h; inhibition, % (concentration not given with the values); 0.17% of 300,000 active; AID 1554, 2009; in the data active means inhibition above about 50%
Active calls of the source: *; . = no result shown. The list is not random: actives were taken first. Their share in the collection is about 1.6%.

SMILES | ugtP null kill | PfHsp40 yeast | Sa RN4220 lethal | CCHFV vOTU inh | BJeLR lethal
CC(=NNc1ccc(F)cc1F)c1ccccc1O | 9.0 | . | -1.9 | . | .
C#CCOCCOCCOCCNc1nc(N2CCN(C(=O)C(CCCCN)n3cc(C(N)C(C)CC)nn3)CC2)nc(N2CCN(C(=O)C(Cc3ccc(O)cc3)n3cc(C(N)C(C)CC)nn3)CC2)n1 (stereo not drawn) | -5.9 | . | 1.9 | . | .
CCOC(=O)c1cccc2c1-c1ccccc1/C2=N/O | . | 232.6* | . | 7.6 | -10.3
CS(=O)(=O)N(CCC(=O)O)Cc1ccccc1 | 2.6 | 76.7* | -1.0 | 10.4 | -5.1
OC(c1ccccc1)(c1ccccc1)C1CCN(CCCOc2ccc(C(F)(F)F)cc2)CC1 | . | . | . | 24.0 | .
Cc1sc2c(c1C)C(O)=C(C(=O)Nc1ccccc1)S(=O)(=O)N2C | -6.7 | 153.2* | 24.3 | 7.4 | 2.2
COc1ccc(C(C(=O)NC2CCCCC2)N(C(=O)CCl)c2ccc(OC)cc2)cc1 (stereo not drawn) | 5.0 | -0.1 | -2.8 | . | 117.9*
Clc1ccc(COC(Cn2ccnc2)c2ccc(Cl)cc2Cl)cc1 (stereo not drawn) | . | 92.8* | . | 12.5 | 2.8
Cc1ccc(C(C)C)cc1NC(=O)Nc1ccc([N+](=O)[O-])cc1 | . | 150.7* | . | -5.5 | 9.9
Nc1nc(CCl)nc(Nc2ccc3ccccc3c2)n1 | -8.8 | 0.4 | 11.3 | 9.6 | 114.0*
CC(=NNC(=O)C1CCCC1)c1ccc(Cl)c(Cl)c1 | -8.2 | . | 0.4 | . | .
CC(=O)c1ccc(N2Cc3ccccc3C2=NC(=O)Nc2ccc(Cl)cc2)cc1 | 12.5 | . | -3.2 | . | .
CCCCCCN1C=CC(=C2C(=O)c3ccccc3C2=O)C=C1 | 0.7 | 0.6 | 5.7 | 10.6 | 16.0
O=C1c2cccc3cc([N+](=O)[O-])cc(c23)C(=O)N1CCN1CCCC1 | . | -0.1 | . | 9.4 | 95.6*
CCc1nc(C)cn1S(=O)(=O)c1ccc([N+](=O)[O-])cc1 | 94.3* | -0.3 | 97.4* | -5.7 | -1.8
CC(=O)OC1CC(OC2C(O)CC(OC3C(O)CC(OC4CCC5(C)C(CCC6C5CC(O)C5(C)C(C7=CC(=O)OC7)CCC65O)C4)OC3C)OC2C)OC(C)C1OC1OC(CO)C(O)C(O)C1O (stereo not drawn) | . | 0.1 | . | 3.6 | .
O=[N+]([O-])c1ccc(-c2nnc(-c3ccccc3)c(NCCCO)n2)cc1 | -1.0 | -0.5 | 4.9 | 10.9 | -0.9
COc1cc(C=NNC(=O)c2cc(-c3cccn3C)n[nH]2)cc(OC)c1OC | 90.0* | . | 51.2 | . | .
CNC(=O)c1c(NC(=O)C2=COCCO2)sc2c1CCN(C(=O)OC)C2 | 97.4* | 0.9 | 94.1* | -0.7 | -15.5
O=C(NN=Cc1cc([N+](=O)[O-])ccc1O)c1cccc(N2CCCC2=O)c1 | 10.6 | . | 59.5 | . | .
CCc1nc(N)nc(N)c1-c1ccc(Cl)cc1 | 15.2 | -0.8 | 5.7 | -3.2 | 61.9*
Cc1cccc(Cn2nnc3c2C(=O)c2ccccc2C3=O)c1 | 85.6* | -1.0 | 69.3 | 3.0 | -2.6
Cc1ccc2c(c1)C1CN(C)CCC1N2S(=O)(=O)c1ccc(F)cc1 (stereo not drawn) | -6.5 | . | 5.1 | . | .
CN1CCN(C=Nc2c(C#N)cnn2Cc2ccccc2)CC1 | 0.2 | . | 2.8 | . | .
CCc1c(C)c(C#N)c2nc3ccccc3n2c1Cl | . | . | . | . | 128.5*
SMILES | ugtP null kill | PfHsp40 yeast | Sa RN4220 lethal | CCHFV vOTU inh | BJeLR lethal
O=C1N(c2ccccc2)CC2C(c3ccccc3)C(c3ccccc3)N3CCCC123 (stereo not drawn) | . | . | . | -1.8 | .
O=C(CNc1cccc2ccccc12)NN=Cc1ccccn1 | 1.0 | . | 1.5 | . | .
CCc1ccc(OCC(O)CN2CCC(CN3C(=O)c4cccc5cccc(c45)C3=O)CC2)cc1 (stereo not drawn) | 85.4* | -0.1 | 80.4 | 0.1 | 19.1
Cc1ccc(NS(=O)(=O)c2cc(Br)cnc2N)c(Cl)c1 | -8.0 | 2.4 | 14.1 | 16.3 | 11.0
COc1ccc(C)cc1NS(=O)(=O)c1ccc(-c2cnc(C3CC3)o2)cc1 | -9.0 | 0.6 | 10.5 | 16.0 | 58.4*
COc1ccc(OC)c2c1C(=O)C(Cl)=C(Cl)C2=O | . | 612.9* | . | -11.6 | 91.4*
Oc1c(Cl)cc(Cl)c2cccnc12 | 41.5 | 10.0 | 56.2 | 9.5 | -2.1
CCOC1OC(C(=O)Nc2ccccc2)=CC(c2coc3ccccc3c2=O)C1CCCO (stereo not drawn) | 7.8 | . | 7.2 | . | .
O=C(Nc1ccccc1)Nc1cc(OCC(F)(F)F)cc(OCC(F)(F)F)c1 | 93.8* | 1.8 | 90.4* | 25.9 | 23.5
